In all, about 310,000 compounds went through this assay and about 11,000 (3.5%) were called active. Roughly 8% stayed inconclusive and do not appear here. The list comes from a sample in which actives are over-represented; it also holds similar structures and randomly drawn compounds. A call without a number means that no potency is given here. Values without a mark were called inactive. The call rests on the fitted dose curve; in most records, active means well fitted inhibition curve with a large enough effect; inconclusive means small, poorly fitted or top-dose-only effect, or effect the other way; inactive means flat fitted curve, though single readings scatter.
Test: VP16 counterscreen qHTS for inhibitors of ROR gamma transcriptional activity;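 further: Gal4-VP16 expression switched on by copper sulfate through the metallothionein promoter; nearly all actives have a fitted effect of over 50% in size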
Settings: Drosophila S2 Gal4-VP16 UAS-luciferase, luminescence, 20 h; series mostly up to 53.6 µM
In the case of COc1ccc2c(C)c(CCC(=O)NC3CC3)c(=O)oc2c1C, the Potency is reported as “inactive”.
In the case of Cc1cc(C)nc(S/C=C/C(=O)c2ccccc2)n1, the Potency is reported as 3.55 µM (active).
For O=C(CCCn1c(=O)[nH]c2cc(Cl)ccc2c1=O)NCCN1CCN(c2ccccc2)CC1, the Potency was “inactive”.
For Oc1ccc2ccccc2c1N=Nc1nccs1, the Potency was 3.55 µM (active).
With COc1cc(C(=O)NCc2nnc(SCC(=O)c3ccc(Cl)cc3)o2)cc(OC)c1OC the Potency was “inactive”.
For Cc1c(NC(=O)/C=C/C(=O)O)cccc1[N+](=O)[O-], the Potency was “inactive”.
With COc1ccc(-c2nn(-c3ccccc3)cc2/C=N/Nc2ccccn2)cc1OC the Potency was 8.91 µM (active).
For CNC(=O)C1CCN(S(=O)(=O)c2c(C)noc2/C=C/c2cccc(C)c2)CC1, the Potency was “inactive”.
With CCN1C(=S)N[C@@H](c2cccc(C(F)(F)F)c2)C(C(=O)OC)=C1C the Potency was “inactive”.
In the case of Fc1cc(F)c2nc(Nc3nc4c(F)cccc4s3)sc2c1, the Potency is reported as 7.08 µM (active).
For N#CC(C#N)=CN=c1ccn(Cc2ccc(Cl)cc2Cl)cc1, the Potency was “inactive”.
For Oc1ccc(/C=N/NC2=NCCCCC2)c(O)c1, the Potency was “inactive”.
With Cc1ccc(OCC(=O)Nc2ccc(S(=O)(=O)Nc3ccccn3)cc2)cc1 the Potency was “inactive”.
With CC(C)c1ccc(NC(=O)[C@@H](NC(=O)N2CC(=O)Nc3ccccc32)C(C)C)cc1 the Potency was “inactive”.
With CCN1CCN(c2sc(S(C)(=O)=O)nc2S(=O)(=O)c2ccc(Cl)cc2)CC1 the Potency was “inactive”.
For O=C(Cc1c[nH]c2ccccc12)N/N=C/c1cccc(F)c1, the Potency was “inactive”.
With C#CCN(N(C)c1ncc(C(F)(F)F)cc1Cl)S(=O)(=O)c1ccc2ccccc2c1 the Potency was “inactive”.
For Cc1cc(-c2n[nH]c(=S)n2/N=C/C(Br)=C/c2ccccc2)n[nH]1, the Potency was 11.2 µM (active).
In the case of Cc1ccc(S(=O)(=O)c2nc(-c3cccs3)oc2NCc2cccnc2)cc1, the Potency is reported as “inactive”.
With c1ccc(-c2nc(NCc3ccco3)c3ccccc3n2)cc1 the Potency was “inactive”.
In the case of O=C(N/N=C/c1ccoc1)c1ccc(Cl)cc1Cl, the Potency is reported as “inactive”.
For CCOC(=O)C1=C(c2ccc(OC)cc2)C(=O)c2ccccc2C1=O, the Potency was 4.47 µM (active).
Cc1cccc(NC(=S)N2CCCC(c3nc4ccccc4[nH]3)C2)c1 (centres undefined) showed an activity, negative = inhibition of 5.42% [at 10 µM].
For NC(=O)c1c(NC(=O)c2ccccc2)sc2c1CCCC2, the Potency was “inactive”.
In the case of C=C1/C(=C\C=C2\CCCC3(C)C2CCC3C(C)/C=C/C(O)C2CC2)CC(O)CC1O (centres undefined), the Potency is reported as 12.6 µM (active).
With COc1cccc(Cn2cc(/C=N/NC(=O)c3cc(O)cc(O)c3)c3ccccc32)c1 the Potency was “inactive”.
For Cc1n[nH]c(=O)nc1N/N=C/c1cccs1, the Potency was 11.2 µM (active).
In the case of Cc1cc(C)nc(N/N=C/c2ccc([N+](=O)[O-])o2)n1, the Potency is reported as “inactive”.
In the case of CCN(CC)S(=O)(=O)c1ccc(C(=O)N2CCN(C3=NS(=O)(=O)c4ccccc43)CC2)cc1, the Potency is reported as “inactive”.
In the case of CC(=O)Nc1cccc(Nc2nc(-c3cccs3)nc3ccccc23)c1, the Potency is reported as “inactive”.
In the case of CCn1cc(CN2CCN(CC(C)(C)C)C(CCO)C2)c2ccccc21 (centres undefined), the Potency is reported as “inactive”.
For CC(=O)[C@@]12O[C@@H]1C[C@H]1[C@@H]3CC[C@H]4C[C@@H](O)CC[C@]4(C)[C@H]3CC[C@@]12C, the Potency was “inactive”.
For CC(=O)c1ccc(N2CCN(C(=O)C3CCN(S(=O)(=O)c4ccc5c(c4)CC(C)N5C(=O)C4CC4)CC3)CC2)cc1 (centres undefined), the Potency was “inactive”.
In the case of COC(=O)C(C)Sc1nc2c(c(=O)n(C)c(=O)n2C)n1Cc1cccc(C)c1 (centres undefined), the Potency is reported as “inactive”.
For COc1cccc(CC(=O)Nc2nc(-c3ccc(OC)c(OC)c3)cs2)c1, the Potency was “inactive”.
With CCOC(=O)C1(CCOc2ccccc2)CCN(Cc2ccc(C#CCCO)cc2)CC1 the Potency was “inactive”.
For COc1ccc(C2c3[nH]c4ccccc4c3C[C@H]3C(=O)N(CC(C)C)CC(=O)N23)c(OC)c1 (some centres undefined), the Potency was “inactive”.
For Cc1cc(S(=O)(=O)NCc2ccccn2)c(Cl)cc1Cl, the Potency was 5.62 µM (active).
In the case of O=c1c2cc([N+](=O)[O-])ccc2nc2n1CCC2, the Potency is reported as “inactive”.
With Fc1ccc(/C=N/n2c(COc3ccccc3)n[nH]c2=S)cc1 the Potency was “inactive”.
With Cc1c(NC(=O)Nc2ccccc2)cccc1[N+](=O)[O-] the Potency was “inactive”.
With CC(C)(C)Nc1nc(-c2ccccn2)nc2ccccc12 the Potency was 3.98 µM (active).
For O=S(=O)(ON(c1ccccc1)S(=O)(=O)c1ccccc1)c1ccccc1, the Potency was “inactive”.
With O=C(O)CCn1c(O)c(C=C2N=c3ccccc3=N2)sc1=S the Potency was 3.55 µM (active).
In the case of CCC(C)c1ccc(NC(=S)NCc2ccccn2)cc1 (centres undefined), the Potency is reported as 8.91 µM (active).
For COc1ccc(-c2cn(-c3ccc(OC)cc3)c(=S)[nH]2)cc1, the Potency was 1.41 µM (active).
For C=CCn1c(=S)[nH]c2scc(-c3ccco3)c2c1=O, the Potency was 7.94 µM (active).
In the case of O=C(Nc1ccccc1Cl)/C(Cl)=C(\Cl)S(=O)c1ccccc1 (centres undefined), the Potency is reported as 0.794 µM (active).
In the case of CCOC(=O)c1c(NC(=O)c2ccc(Br)o2)sc2c1CCCC2, the Potency is reported as “inactive”.
For O=C(O)CSCC(=O)Nc1cccc(C(F)(F)F)c1, the Potency was “inactive”.
For Cc1ccc(OCCOCCOc2ccc(Br)cc2/C=N\NC(=O)c2ccncc2)cc1, the Potency was 25.1 µM (active).
For CCc1ccc(NC(=O)N2CCc3ccccc3C2)cc1, the Potency was “inactive”.
For CC1=C(C(=O)NC2CC(C)(C)Cc3c2cnn3-c2ccc(C)cc2)OCCO1 (centres undefined), the Potency was “inactive”.
With CCCc1ccc(OCCNC(=O)c2ccccc2Br)cc1 the Potency was “inactive”.
In the case of Cc1ccc2nc(SCC(=O)NC3CCCC3)[nH]c2c1, the Potency is reported as “inactive”.
With COc1ccccc1C(=O)NNC(=O)CCN1C(=O)/C(=C\c2ccccc2)SC1=S the Potency was “inactive”.
In the case of COc1cccc2c(C)c(C(=O)O)[nH]c12, the Potency is reported as 10 µM (active).
For COc1ccccc1N(CC(=O)N/N=C(\C)c1ccccc1O)S(=O)(=O)c1ccc(C)cc1, the Potency was 0.708 µM (active).
For Cc1ccccc1N1CCN(C2CCCN(C(=O)c3cn4c(C)cccc4n3)C2)CC1 (centres undefined), the Potency was “inactive”.
For Cc1ccccc1C(=O)N1CCN(c2ccc(NC(=O)c3cccs3)cc2)CC1, the Potency was “inactive”.
For CCOC(=O)c1c(-c2ccc(C)cc2)csc1/N=C(\C)C1=C(O)c2ccccc2C1=O, the Potency was “inactive”.
In the case of Cc1nnc(N/N=C/c2cccs2)[nH]c1=O, the Potency is reported as “inactive”.
In the case of COc1ccccc1OCCCC(=O)Nc1ccc2c(c1)OCCO2, the Potency is reported as “inactive”.
With COc1cc2c(cc1OC)C(C)N(S(=O)(=O)c1cnc(Cl)c(Cl)c1)CC2 (centres undefined) the Potency was “inactive”.
In the case of COc1cccc(-c2coc3cc4oc(=O)c(CC(=O)O)c(C)c4cc23)c1, the Potency is reported as “inactive”.
In the case of CCOc1nc(-c2ccc(OC)cc2)ccc1-c1noc(-c2cc(OC)c(OC)c(OC)c2)n1, the Potency is reported as “inactive”.
In the case of COc1ccccc1NC(=O)/C=C/C(=O)O, the Potency is reported as “inactive”.
In the case of O=c1c([N+](=O)[O-])cc(C(F)(F)F)cn1Cc1cccc(Cl)c1, the Potency is reported as “inactive”.
With COc1cccc(C(=O)NNC(=O)c2cccc(F)c2)c1 the Potency was “inactive”.
For O=c1c2ccccc2nc2n1C1(CCCCC1)Cc1ccccc1-2, the Potency was “inactive”.
For CC(C)c1ccc(C2C(C(=O)c3ccco3)=C(O)C(=O)N2CC2CCCO2)cc1 (centres undefined), the Potency was “inactive”.
In the case of COc1ccc(-c2c(C)cc3oc(=O)cc(-c4ccccc4)c3c2C)cc1F, the Potency is reported as “inactive”.
With O=C(N/N=C/c1cc(Cl)cc([N+](=O)[O-])c1O)C(O)(c1ccccc1)c1ccccc1 the Potency was 0.891 µM (active).
For CCOc1ccc(NC(=O)CCC(=O)N/N=C/c2ccc([N+](=O)[O-])s2)cc1, the Potency was “inactive”.
For O=C(Nc1ccc(C(=O)O)cc1)/C(=C/c1ccc([N+](=O)[O-])cc1)NC(=O)c1ccccc1, the Potency was “inactive”.
With O=C(CN1CCCCCC1)Nc1c(Cl)cc(Cl)cc1Cl the Potency was “inactive”.
With C/C(=N\OCC(=O)O)c1ccc(Cl)cc1 the Potency was “inactive”.
For Cc1cccc(C(=O)c2cccc(C)c2)c1, the Potency was “inactive”.
For CCN(CC)c1ccc(/C=N/Nc2nc(C)cc(=O)[nH]2)cc1, the Potency was “inactive”.
For CCC(=O)N(CCc1ccccc1)Cc1cc2cc(C)ccc2[nH]c1=O, the Potency was “inactive”.
In the case of Cc1c(Cl)c([N+](=O)[O-])nn1Cc1ccc(C(=O)N/N=C\c2cc(Cl)ccc2O)o1, the Potency is reported as 11.2 µM (active).
With CC(=O)c1ccc2c(c1)OCCOCCOc1ccc(C(C)=O)cc1OCCOCCO2 the Potency was “inactive”.
For COc1ccc(CN2CCNC(=O)C2CC(=O)NCc2cn[nH]c2-c2ccccc2)c(F)c1 (centres undefined), the Potency was “inactive”.
In the case of CCc1ccc(C(=O)NN=C2CCCCCC2)s1, the Potency is reported as “inactive”.
For O=C(CCC(=O)Nc1ccccc1)N/N=C/c1ccccc1F, the Potency was “inactive”.
In the case of COc1ccc(-c2nc3c(s2)CCc2onc(-c4ccc(OC)cc4)c2-3)cc1, the Potency is reported as “inactive”.
In the case of Cc1ccc(C(=O)COC(=O)CCN2C(=O)C3C4CCC(C4)C3C2=O)cc1C (centres undefined), the Potency is reported as “inactive”.
In the case of CCCCn1c(N)c(N(CCOC)C(=O)c2oc3ccc(OC)cc3c2C)c(=O)[nH]c1=O, the Potency is reported as “inactive”.
With CCc1nnc(NC(=O)c2ccc(S(=O)(=O)NC3CCCCC3)cc2)s1 the activity, negative = inhibition was 0.424% [at 0.365 µM].
In the case of CC(C)c1ccc(/C=C2\NC(=O)NC2=O)cc1, the Potency is reported as “inactive”.
With Cc1cc(C)c2nc(N(CCN(C)C)C(=O)/C=C/c3cccs3)sc2c1 the Potency was “inactive”.
In the case of CN(C)S(=O)(=O)c1ccc(NC(=O)COC(=O)c2n[nH]c3ccccc23)cc1, the Potency is reported as 8.91 µM (active).
For Cc1cnc(CNc2nc(-c3cccnc3)nc3ccccc23)cn1, the Potency was “inactive”.
For Cc1cc(C(C)(C)C)n2nc(C)c(-c3ccccc3)c2n1, the Potency was “inactive”.
With O=c1cc(-c2ccc(O)cc2)oc2c(-c3cc(-c4cc(=O)c5c(O)cc(O)cc5o4)ccc3O)c(O)ccc12 the Potency was “inactive”.
In the case of Nc1ccc(Oc2ccc(Cl)cc2)cc1, the Potency is reported as “inactive”.
With Cc1cc(C(=O)NCCc2ccc(Cl)cc2)c(C)o1 the Potency was “inactive”.
For CC(C)Oc1ccc(Cc2n[nH]c(=S)n2Cc2ccccc2)cc1Cl, the Potency was “inactive”.
With CCc1cccc(OC2OC(CO)C(O)C(O)C2NC(C)=O)c1 (centres undefined) the Potency was “inactive”.
For COc1ccc(N2CCN(S(=O)(=O)c3ccc4c(c3)NC(=O)C(C)C(=O)N4)CC2)cc1 (centres undefined), the Potency was “inactive”.
In the case of O=C(Nc1ccc2cn[nH]c2c1)c1ccc(S(=O)(=O)N2CCOCC2)cc1, the Potency is reported as “inactive”.
With Cc1sc2nc(SCCO)n(-c3ccccc3)c(=O)c2c1C the Potency was “inactive”.
In the case of Cc1cc(Oc2ccc(Cl)cc2)nc(SCC(=O)c2ccccc2)n1, the Potency is reported as “inactive”.
With CN(Cc1nc2ccccc2s1)C(=O)c1ccc(F)cc1 the Potency was “inactive”.

Reference: PubChem BioAssay AID2546 (National Center for Advancing Translational Sciences (NCATS), 2010)
Potency means the concentration at half of the fitted maximal effect.
